Compound activity from PubChem.
BoNT A protease = BoNT/A light chain protease inhibitors, primary screen, biochemical, flow cytometry, MLPCN library | inhibition, % at 10 µM | 360,000 compounds, 0.17% hits | Botulinum neurotoxin type A light chain protease (Clostridium botulinum A str. ATCC 3502) | multiplex microsphere protease substrate cleavage
BH1578 lux ind = inducers of Vibrio cholerae quorum light production without autoinducers, primary screen, BH1578 luxS cqsA deficient, single point; activation, % at 18.7 µM; 350,000 compounds, 0.16% hits; V. cholerae BH1578 lux reporter, luminescence, 6 h; in the data active = activation mostly above about 9.7%, no sharp cut-off; inconclusive = no clear call, values can overlap the other calls; inactive = mostly below about 3.7%
Anthrax LF inh2 = Bacillus anthracis LF protease inhibitors, primary screen, biochemical, multiplex microsphere, MLPCN library. Lethal factor (Bacillus anthracis), P15917. multiplex microsphere protease cleavage assay. inhibition, % at 10 µM. 360,000 compounds, 0.12% hits
Target sequence (P15917 whole entry, looked up): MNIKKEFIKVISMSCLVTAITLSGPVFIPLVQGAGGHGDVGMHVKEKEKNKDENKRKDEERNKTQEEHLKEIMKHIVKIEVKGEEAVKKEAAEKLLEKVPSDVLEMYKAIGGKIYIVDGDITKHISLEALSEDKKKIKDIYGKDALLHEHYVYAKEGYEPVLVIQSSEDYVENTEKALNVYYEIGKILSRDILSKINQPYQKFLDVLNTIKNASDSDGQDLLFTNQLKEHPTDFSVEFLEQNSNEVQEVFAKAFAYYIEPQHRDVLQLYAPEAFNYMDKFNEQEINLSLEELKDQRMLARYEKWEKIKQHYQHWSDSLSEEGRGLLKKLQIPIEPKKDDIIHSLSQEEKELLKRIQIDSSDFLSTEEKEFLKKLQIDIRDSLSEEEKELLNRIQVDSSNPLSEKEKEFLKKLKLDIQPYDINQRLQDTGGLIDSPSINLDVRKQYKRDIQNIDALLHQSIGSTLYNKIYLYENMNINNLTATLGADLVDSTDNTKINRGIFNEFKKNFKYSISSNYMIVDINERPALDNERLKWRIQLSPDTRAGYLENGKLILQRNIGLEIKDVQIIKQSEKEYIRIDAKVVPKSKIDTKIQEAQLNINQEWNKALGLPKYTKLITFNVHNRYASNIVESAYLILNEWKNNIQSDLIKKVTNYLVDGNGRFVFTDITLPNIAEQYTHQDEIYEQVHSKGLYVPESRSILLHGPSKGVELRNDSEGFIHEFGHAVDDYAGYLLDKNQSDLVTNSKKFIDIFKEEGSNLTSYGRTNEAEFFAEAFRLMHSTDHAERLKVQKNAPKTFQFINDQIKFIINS
BoNT-F LC inh = BoNT/F light chain protease inhibitors, primary screen, biochemical, flow cytometry, MLPCN library. Botulinum neurotoxin type F light chain protease (Clostridium botulinum). Multiplex microsphere protease cleavage assay. inhibition, % at 10 µM. 360,000 compounds, 0.22% hits. AID 588497, 2011; in the data active = inhibition above about 35%, passing the limit was not always enough; inconclusive = no clear call, values can overlap the other calls
BJeLR viability = MLPCN primary cell-based screen for lethality selective to Ras in HRASV12 cells | BJeLR (HRASV12) viability, CellTiter-Glo ATP luminescence, 48 h | inhibition, % (test concentration not listed) | 300,000 compounds, 0.17% hits; in the data active = inhibition above about 50%; inconclusive = no clear call, values can overlap the other calls
Autofluor counter = flagged as autofluorescent in microsphere protease counterscreen | 360,000 compounds, 3.1% hits | AID 624483 | compound autofluorescence counterscreen, microsphere flow cytometry; hits give high values | fluorescence intensity (concentration not given with the values); in the data active = fluorescence intensity above about 16000; inconclusive = no clear call, values can overlap the other calls
Numbers stand for hits; i = inactive; ? = inconclusive; nt = no result given. Compounds with a hit are over-represented: about 3.7% of the library has one in this group of screens. Cut-off read from the data, not from the text of the source, unless noted: active = inhibition above about 30%; inconclusive = no clear call, values can overlap the other calls; inactive = below that.

SMILES | BoNT A protease | BH1578 lux ind | Anthrax LF inh2 | BoNT-F LC inh | BJeLR viability | Autofluor counter
Cc1cc(C)cc(OCC(=O)Nc2cccc(C(=O)O)c2)c1 | ? | i | i | i | i | 17933
COc1cccc(-c2nc3ccc(C(=O)NC(C)Cc4cccnc4)cc3o2)c1 (configuration not stated) | i | i | i | ? | i | i
CCCN1C(=O)C(=O)c2cc(Cl)ccc21 | i | i | i | i | nt | i
O=C(NCCCNC(=O)c1ccc(F)cc1)c1ccc(F)cc1 | i | i | i | 57 | i | i
C[C@H]1CN([C@@H](C)CO)S(=O)(=O)c2ccc(/C=C/c3ccccc3)cc2O[C@H]1CN(C)C(=O)NC1CCCCC1 | i | i | i | i | nt | i
CC1=C(C(=O)N(C)C)CC(CC(=O)NCC2CCCCC2)C(=O)N1Cc1ccc(F)cc1 (configuration not stated) | i | nt | i | i | nt | i
Cc1ccc(S(=O)(=O)N2CCC(C(=O)N3CCC[C@H]3C(=O)NC3CCS(=O)(=O)C3)CC2)cc1 (some centres not stated) | ? | i | i | i | i | 23712
O=C(CCSCc1ccccc1Cl)N1CCN(c2cccc(Cl)c2)CC1 | i | i | i | i | i | 22753
c1coc(-c2nnc3sc(-c4cccs4)nn23)c1 | i | i | i | i | nt | i
Cc1ccc(CCNc2ncnc(Cl)c2N)cc1 | i | i | i | i | nt | ?
COc1cc(F)ccc1-c1csc(C(C)(O)c2ccc(F)c(F)c2)n1 (configuration not stated) | i | i | i | i | nt | i
CN(Cc1cnn(-c2ccc(F)cc2)c1)C(=O)[C@H]1O[C@@H](n2cnc3c(N)ncnc32)[C@H](O)[C@@H]1O | i | nt | i | i | nt | i
COc1ccc(Nc2sc(C(=O)c3ccc(Cl)cc3)c(N)c2C(=O)Nc2ccccc2OC)cc1 | i | i | i | i | i | 22771
O=C(Nc1ccsc1C(=O)N1CCCCCC1)c1ccccc1 | i | i | i | i | i | 16715
COc1cc(OC)c(C2CC(=O)N3CN(c4ccccc4)CSC3=C2C#N)cc1OC (configuration not stated) | ? | i | i | i | i | 20460
CC(=O)Oc1ccccc1Cn1c(C)c(C(=O)NCc2cccc([N+](=O)[O-])c2)sc1=O | i | i | i | i | nt | i
c1csc(-c2ccc3nncn3c2)c1 | i | i | i | i | nt | i
CSc1ccccc1NC(=O)CSCc1ccc(Br)cc1 | i | i | i | i | i | 16464
Cc1cc([N+](=O)[O-])nn1CC(=O)NNC(=S)Nc1ccc(Cl)cc1 | i | i | i | i | i | 23664
CNC(=O)COC(=O)c1ccccc1NC(=O)c1ccco1 | i | i | i | i | i | i
COc1cccc(N2C(=O)C(CC(=O)Nc3ccc(F)cc3)N(C3CCCCC3)C2=O)c1 (configuration not stated) | i | i | i | i | i | i
Cc1cc(C)n(-c2nc3ccccc3c(=O)n2OCc2ccc(Cl)cc2)n1 | ? | i | i | i | i | 22331
Cc1csc(NC(=O)c2ccc(Br)s2)n1 | i | i | i | i | i | i
O=C(CCN1C(=O)/C(=C\c2cccc(Br)c2)SC1=S)NCCCN1CCOCC1 | i | i | i | i | 85 | i
Cc1cccc(N2C(=O)C3C4C=CC(C4)C3C2=O)c1 (configuration not stated) | i | i | i | i | i | i
SMILES | BoNT A protease | BH1578 lux ind | Anthrax LF inh2 | BoNT-F LC inh | BJeLR viability | Autofluor counter
COc1ccc(OCc2cccc(C(=O)O)c2)cc1 | i | i | i | i | i | ?
CC(C)Nc1nc(NC(C)C)nc(C(N)=O)n1 | i | i | i | i | i | 16247
O=C(O)CCN1C(=O)c2ccc(Oc3ccc4c(c3)C(=O)N(CCC(=O)O)C4=O)cc2C1=O | i | i | i | i | i | 19401
CCC1CCCCN1C(=O)c1cc(-c2ccc(Cl)c(Cl)c2)on1 (configuration not stated) | ? | i | i | i | i | 25388
CC(=O)C1=CCC(c2ccc(Cl)cc2)N(S(=O)(=O)c2ccc(C)cc2)C1 (configuration not stated) | i | nt | i | i | nt | i
CCCCn1c(SCC(=O)Nc2nnc(CC)s2)nc2ccccc2c1=O | ? | i | i | i | i | 22336
Cc1ccc2nsnc2c1S(=O)(=O)Nc1ccccc1C(=O)O | i | i | i | ? | i | i
Cc1nc(-n2ncc(C#N)c2N)c2c3c(sc2n1)CCC3 | i | i | i | i | i | 22751
Cc1ccccc1S(=O)(=O)NC(=O)C1(C)CCN1C(=O)CCc1ccc(Cl)cc1Cl (configuration not stated) | i | i | i | i | nt | i
CCOC(=O)CNC(=O)Cn1cnc2c(nnn2-c2ccc(C)cc2)c1=O | i | i | i | i | i | 18628
COC(=O)C1(C(=O)OC)C/C=C\CN(S(=O)(=O)c2ccccc2[N+](=O)[O-])CC1 | i | nt | i | i | nt | i
O=C(CCCOc1ccc(Cl)cc1Cl)N1CCN(c2ccccn2)CC1 | i | i | i | i | i | 16837
Cc1ccccc1Nc1nc(N)nc(COC(=O)c2cccn2C)n1 | i | i | i | i | i | i
O=C(COc1ccc(CNC[C@H]2O[C@@H](n3ccc(=O)[nH]c3=O)[C@H](O)[C@@H]2O)cc1)Nc1nccs1 | i | nt | i | i | nt | i
Cc1onc(-c2ccccc2Cl)c1C(=O)N1CC(C)CC(C)C1 (configuration not stated) | i | i | i | i | i | i
Cc1nc(C(=O)Nc2cc(Cl)ccc2Cl)nn1-c1cc(OC(C)C)c(Cl)cc1Cl | i | i | i | i | i | 24341
COc1cc(-c2cnc3c(NC=O)cc(-c4ccsc4)cn23)cc(OC)c1OC | i | i | i | i | nt | i
CC(=O)c1cccc(NC(=O)C2Cc3c(-c4ccco4)ccnc3O2)c1 (configuration not stated) | i | i | i | i | nt | i
CCNC(=O)C1(C)CCN(Cc2ccc(C#N)cc2)C1 (configuration not stated) | i | i | i | i | nt | i
CCCCN1/C(=C/c2ccc3ccccc3[n+]2CC)Sc2ccccc21 | i | i | i | i | i | i
O=c1[nH]c2ccc(S(=O)(=O)N3CCN(Cc4ccccc4)CC3)cc2[nH]c1=O | i | i | i | i | i | 21331
c1ccc(Cn2c(CNc3nc4ccccc4n3CCN3CCOCC3)nc3ccccc32)cc1 | ? | i | i | i | i | 23712
O=C(NC1CCCCC1)n1c(=O)oc2ccccc21 | i | i | i | i | i | 23174
COCCNC(=O)C1(C)CCCN(Cc2sc(C)nc2C)C1 (configuration not stated) | i | i | i | i | nt | i
CCCNC(=O)NCCc1ccncc1 | i | i | i | i | i | i
